Screen size: about 320,000 compounds; about 2,100 (0.66%) were called active. Another 53% or so got no clear call; they are omitted. The call rests on the fitted dose curve; in most records, active means well fitted inhibition curve with a large enough effect in the signal ratio, with a control signal flat (not every such curve was filed as active); inconclusive means small, poorly fitted or top-dose-only effect, or effect the other way, or a change in a side signal; inactive means flat fitted curve, though single readings scatter; the % refers to the signal ratio. The entries come from a sample that favours actives as a whole.
Potency means the concentration at half of the fitted maximal effect.

This test can be described thus: qHTS Assay for Lipid Storage Modulators in Drosophila S3 Cells.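 On cell number change: cells counted by Cell Tracker Red CMTPX staining in the red channel.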 The following applies: BODIPY lipid droplet fluorescence, 18-24 h, cells fed with added oleic acid; cell number change: measured here: cell count max response; series mostly up to 46.1 µM. In outline: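 Drosophila S3 cells got compounds at several concentrations plus oleic acid (400 uM solution). Laser-scanning cytometry with 488 nm excitation read lipid droplets at 500-530 nm and cells at 575-640 nm. Percent activity was relative to 20 uM Triacsin C.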
In general terms: qHTS replaces the single test concentration by a dilution series.
Regarding `COc1cccc2cc(C(=O)N3CCN(c4ccc(C)cc4C)CC3)c(=O)oc12`, the Potency result is “inactive” and the cell number change was 12.9%.
With `CCOC(=O)C1CCCCN1Cc1ccc(F)c(Br)c1` (stereo unspecified), the Potency entry was “inactive” and the cell number change is -23.6%.
As to `Cc1nnc(-c2cccc(C(F)(F)F)c2)nc1N1CCOCC1`, the Potency result was “inactive”.
As to `CCOc1ccccc1N1CC(C(=O)N2CCOCC2)CC1=O` (stereo unspecified), the Potency result was “inactive” and the cell number change worked out at 13.3%.
With `CN(NS(=O)(=O)c1ccc(F)cc1)c1ncc(C(F)(F)F)cc1Cl`, the Potency result is “inactive” and the cell number change was -16.4%.
For the compound `O=C(Cn1nnc2ccccc21)C1CC1`, the Potency entry is “inactive” and the cell number change stood at 7.3%.
As for `CC(=O)NCCc1nc2ccccc2n1CCOc1ccccc1`, the Potency result was “inactive” and the cell number change was 18.1%.
Take `c1ccc(C2CCC(N3CCC(N4CCCCC4)CC3)CC2)cc1` (stereo unspecified): the Potency entry was “inactive” and the cell number change is -17%.
In the case of `O=S(=O)(NCC(c1ccco1)N1CCN(c2ccccc2)CC1)c1ccc(F)cc1` (stereo unspecified), the Potency entry is “inactive” and the cell number change is 9.35%.
For `CCn1c(=O)c2cc(C(=O)NCC(OC)OC)sc2c2ccccc21`, the Potency entry is “inactive” and the cell number change was determined as 25.4%.
In the case of `COc1ccc(Cc2nc3ccccc3[nH]c2=O)cc1`, the Potency was 3.26 µM (active).
`C=CCN(C(=O)c1oc2c(Cl)cc(C)cc2c1C)C1CCS(=O)(=O)C1` (stereo unspecified): the Potency was 20.6 µM (active) and the cell number change was determined as 7.31%.
`CC(C)(C)N(Cc1ccccc1)C(=O)COC(=O)c1ccc([N+](=O)[O-])o1`: the Potency was 11.6 µM (active) and the cell number change was -25.7%.
In the case of `CC(C)n1c(SCC(=O)N2CCN(C)CC2)nc2c1c(=O)n(C)c(=O)n2C`, the Potency entry was “inactive” and the cell number change is 1.32%.
Regarding `Cc1ccc(S(=O)(=O)NC(C)c2ccccc2)cc1[N+](=O)[O-]` (stereo unspecified), the Potency entry is “inactive” and the cell number change worked out at -16.5%.
On to `C/C(=N/NS(=O)(=O)c1cccc([N+](=O)[O-])c1)c1c[nH]c2ccccc12`, for which the Potency result was “inactive”.
Regarding `CN(C)S(=O)(=O)c1cccc(C(=O)NCCNC(=O)c2cccc(S(=O)(=O)N(C)C)c2)c1`, the Potency result is “inactive” and the cell number change is -23.4%.
With `COc1ccc(C(=O)CSc2nnnn2Cc2ccccc2)cc1`, the Potency result is “inactive” and the cell number change stood at 14.6%.
Take `Cc1cc(=O)oc2c(C)c(OCC(=O)N3CC[C@@]4(O)CCCC[C@H]4C3)ccc12`: the Potency was 16.4 µM (active) and the cell number change worked out at 2.59%.
Consider `COc1ccc(-c2nnc3ccc(SCC(=O)Nc4cc(C)on4)nn23)cc1`, for which the Potency entry is “inactive” and the cell number change came out at 8.27%.
Regarding `COc1ccccc1-n1c(-c2ccc(F)cc2)coc1=O`, the Potency entry was “inactive” and the cell number change came out at 9.35%.
For `CC(=O)Nc1cccc(C(=O)NCCc2ccco2)c1`, the Potency result is “inactive” and the cell number change was 7.92%.
Turning to `CC(=O)c1c(C(C)=O)c(C)n(-c2ccc(C)c(NC(=O)c3ccccc3Cl)c2)c1C`, the Potency result was “inactive” and the cell number change is -18.6%.
On to `O=c1[nH]c2ccc(S(=O)(=O)N3CCCCC3)cc2o1`, for which the Potency result is “inactive” and the cell number change was 2.33%.
In the case of `CCc1ccc(NC(=O)CSc2nc(=O)n(CCCN3CCOCC3)c3c2CCCC3)cc1`, the Potency was 14.6 µM (active) and the cell number change was determined as -8.01%.
As for `CCCCn1c(N)c(N(CC)C(=O)c2ccccc2C(F)(F)F)c(=O)[nH]c1=O`, the Potency entry was “inactive” and the cell number change stood at -2.38%.
For `O=C(Nc1ccc(Cl)c([N+](=O)[O-])c1)c1ccco1`, the Potency entry was “inactive” and the cell number change amounted to -24.9%.
The matching figures for `C=CCN(C(=O)c1csnn1)C(C(=O)NC1CCCC1)c1ccccc1F` (stereo unspecified): “inactive” and -7.62%.
For `COc1cc(C(=O)O)ccc1OCC(=O)N1CCOCC1`, the Potency entry was “inactive” and the cell number change is -12%.
For `CC(C)(C)N(Cc1ccccc1)C(=O)COC(=O)CNS(=O)(=O)c1ccc2ccccc2c1`, in that order: “inactive” and -5.96%.
For the compound `CCOc1ccc(CC(C(=O)NN)C(=O)NN)cc1CN(C)C`, the Potency was 18.4 µM (active) and the cell number change was -6.71%.
Consider `O=S(=O)(Nc1ccc2nc(N3CCOCC3)sc2c1)c1ccc(Cl)cc1`, for which the Potency result was “inactive” and the cell number change was -15.7%.
Turning to `Cc1c(OCC(=O)NCCCN2CCOCC2)ccc2c3c(c(=O)oc12)CCC3`, the Potency result is “inactive” and the cell number change is -21.2%.
As for `COc1cc(OC)cc(C(=O)Nc2ccc(C(=O)c3ccncc3)cc2)c1`, the Potency result is “inactive” and the cell number change stood at 2.59%.
On to `CC(C)CC(NC(N)=O)C(=O)NCc1ccc(Cl)cc1` (stereo unspecified), for which the Potency result was “inactive” and the cell number change was determined as 6.23%.
Regarding `CCOc1ccc(NC(=O)CNS(=O)(=O)c2c(C)cc(C)cc2C)cc1`, the Potency is 0.92 µM (active).
As for `COc1ccc(C2CC3(CC(C)(C)NC(SC)=N3)Oc3cc(O)cc(C)c32)cc1` (stereo unspecified), the Potency is 23.1 µM (active) and the cell number change was 26.2%.
For `COc1ccc(CCNC(=O)c2cc(-c3ccccc3O)n[nH]2)cc1OC`, in that order: “inactive” and 4.36%.
Take `CCOCCn1c(N2CCCC2)nc2c1c(=O)n(C)c(=O)n2C`: the Potency entry is “inactive” and the cell number change is -1.35%.
The matching figures for `CCc1ccccc1NC(=O)CN(c1ccc(OC)cc1OC)S(=O)(=O)c1ccccc1[N+](=O)[O-]`: “inactive” and -4.08%.
As to `O=C(C#Cc1ccccc1)Nc1ccc(F)cc1`, the Potency entry was “inactive” and the cell number change stood at -2.07%.
For `CCOC(=O)c1cc(CC)sc1NC(=O)CN1CCN(C(=O)C2CCCO2)CC1` (stereo unspecified), in that order: “inactive” and -6.11%.
For the compound `CCc1cc2c(COC(=O)c3cc(S(=O)(=O)N4CCOCC4)ccc3F)cc(=O)oc2cc1O`, the Potency was 18.4 µM (active) and the cell number change was -14.4%.
Regarding `Cc1ccc(NC(=O)Cn2nc(-c3ccccc3)nc2-c2ccccc2)c(C)c1`, the Potency result was “inactive” and the cell number change is -8.2%.
Take `COc1cccc(NC(=O)Cn2c3ccccc3c3nc4n(c(=O)c32)CCCS4)c1`: the Potency result is “inactive”.
For `Cc1ccc(/C=C2\S/C(=N/S(=O)(=O)c3cccs3)NC2=O)cc1`, the Potency result was “inactive” and the cell number change came to 3.91%.
Regarding `CC(=O)NCCNC(=O)c1ccc(-n2c(C)ccc2C)cc1`, the Potency result was “inactive” and the cell number change was found to be -0.679%.
With `O=C(Nc1cccc(C(=O)O)c1)/C(=C\c1ccco1)NC(=O)c1ccccc1`, the Potency entry was “inactive” and the cell number change was 13%.

(Values after PubChem BioAssay AID2685 (National Center for Advancing Translational Sciences (NCATS), 2010).)
